From PubChem BioAssay (Tox21)
Inconclusive results are not listed. Active and inactive are the calls of the source. Unless noted, the call rests on the fitted dose curve; in most records, active means well fitted curve in the direction sought with a large enough effect in the repeat runs; inconclusive means weak or mixed curves; inactive means no such curve, though single readings can be large; an effect the other way counts as inactive or inconclusive.

How the values were obtained:
[1] = qHTS assay to identify small molecule agonists of H2AX (AID 1224845; active means well fitted activation curve with a large enough effect in the signal ratio in the repeat runs, not every such curve was filed as active; the % refers to the signal ratio)
Summary of the method: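 Phospho-H2AX Ser139 measured by HTRF (ex 320 nm; em 665 and 620 nm) after 24 hr antibody incubation. Compounds, 15 concentrations, 0.76% DMSO, were applied to CHO-K1 cells for 3hr at 37C before lysis.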

[2] = qHTS assay to identify small molecule agonists of the hypoxia (HIF-1) signaling pathway (AID 1224846; active means well fitted activation curve with a large enough effect in the signal ratio in the repeat runs, not every such curve was filed as active; the % refers to the signal ratio)
Summary of the method: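 In ME-180 cells bearing an HRE-bla construct, 17 h treatment with DMSO-dissolved compounds at 37C was followed by CCF4-AM loading to quantify reporter induction.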

[3] = qHTS assay to identify small molecule agonists of H2AX - cell viability counter screen (AID 1224847; calls by dose curve; further: top concentration of the series differs between compounds; nearly all actives have a fitted effect of over 30% in size)
Summary of the method: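 Cytotoxicity counter screen in wild-type CHO-K1 cells: a 3 hr compound treatment at 37C across 15 concentrations, followed by CellTiter-Glo luminescence to gauge viable cells.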

[4] = qHTS assay to identify small molecule antagonists of the estrogen related receptor (ERR) signaling pathway from Tox21 library (AID 1224848); further: nearly all actives have a fitted effect of over 50% in size
Summary of the method: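 ERR cell line, 2,000 cells/well. 6 h settle, then compound (DMSO) added; 18 h at 37 C; ONE-Glo luminescence after 30 min RT.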

[5] = qHTS assay to identify small molecule agonists of the estrogen related receptor (ERR) signaling pathway from Tox21 library (AID 1224849; calls by dose curve; further: nearly all actives have a fitted effect of over 15% in size); settings: ERR reporter cell line, ONE-Glo luciferase, 18 h; at 92.4 µM (top of the series) unless noted
Summary of the method: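 Reporter cells (ERR, NTP source) treated with Tox21 10K compounds 18 h, 37 C. Readout: ONE-Glo luminescence, 30 min RT.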

[6] = qHTS RealTime-Glo MT Cell Viability Assay in HepG2 cells - 24 hour (AID 1224867); further: nearly all actives have a fitted effect of over 50% in size
Summary of the method: (§1)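 qHTS, HepG2, 600 cells/well, RealTime-Glo (NanoLuc + prosubstrate) added with cells; 5 h preincubation; DMSO compound addition; 37 C; luminescence at 0/8/16/24/32/40 h.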

[7] = qHTS RealTime-Glo MT Cell Viability Assay in HEK293 cells - 32 hour (AID 1224868); further: nearly all actives have a fitted effect of over 50% in size; further: potency means the concentration at half of the fitted maximal effect
Summary of the method: (§2)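 Assay medium contained NanoLuc luciferase plus cell-permeant prosubstrate, added with HEK293 cells at 600 cells/well. After 5 h at 37 C/5% CO2 compounds were added; plates stayed at 37 C for 40 h with serial luminescence reads.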

[8] = A CellTox Green Cytotoxicity Assay to monitor cytotoxicity in HEK293 cells - 0 hour (AID 1224869); further: nearly all actives have a fitted effect of over 50% in size
Summary of the method: (§3)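 Homogeneous no-lysis format: HEK293 cell suspension mixed with CellTox Green reagent, seeded, incubated 5 h at 37 C/5% CO2, then dosed by pintool with compound in DMSO.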

[9] = qHTS RealTime-Glo MT Cell Viability Assay in HepG2 cells - 40 hour (AID 1224870); further: nearly all actives have a fitted effect of over 50% in size
Summary of the method: (§4)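 Real-time viability: cells seeded at 600 per well together with NanoLuc and cell-permeant prosubstrate, compounds added after 5 h incubation. Luminescence tracked at 0, 8, 16, 24, 32 and 40 h of exposure.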

[10] = qHTS RealTime-Glo MT Cell Viability Assay in HEK293 cells - 16 hour (AID 1224872)
Summary of the method: as §2

[11] = qHTS RealTime-Glo MT Cell Viability Assay in HepG2 cells - 8 hour (AID 1224873); further: nearly all actives have a fitted effect of over 55% in size
Summary of the method: as §4

[12] = qHTS RealTime-Glo MT Cell Viability Assay in HEK293 cells - 40 hour (AID 1224874); settings: RealTime-Glo luminescence; max response: hits give low values; further: nearly all actives have a fitted effect of over 50% in size; further: potency means the concentration at half of the fitted maximal effect
Summary of the method: (§5)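 Measured as luminescence from the same continuously cultured HEK293 wells at successive time points (0, 8, 16, 24, 32, 40 h) after compound addition. Reagent present from seeding; dosing at 5 h; incubation 37 C.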

[13] = A CellTox Green Cytotoxicity Assay to monitor cytotoxicity in HepG2 cells - 16 hour (AID 1224876); further: nearly all actives have a fitted effect of over 45% in size
Summary of the method: (§6)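 Fluorescent DNA-binding dye, 600 HepG2 cells/well, 5 h preincubation then compound in DMSO; same plates read at 0–40 h, 37 C.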

[14] = qHTS RealTime-Glo MT Cell Viability Assay in HepG2 cells - 32 hour (AID 1224877); further: nearly all actives have a fitted effect of over 55% in size
Summary of the method: as §1

[15] = A CellTox Green Cytotoxicity Assay to monitor cytotoxicity in HepG2 cells - 24 hour (AID 1224878); further: nearly all actives have a fitted effect of over 45% in size
Summary of the method: as §6

[16] = A CellTox Green Cytotoxicity Assay to monitor cytotoxicity in HepG2 cells - 40 hour (AID 1224879); further: nearly all actives have a fitted effect of over 40% in size
Summary of the method: as §6

[17] = qHTS RealTime-Glo MT Cell Viability Assay in HEK293 cells - 0 hour (AID 1224880); further: top concentration of the series differs between compounds; nearly all actives have a fitted effect of over 45% in size
Summary of the method: as §5

[18] = A CellTox Green Cytotoxicity Assay to monitor cytotoxicity in HEK293 cells - 40 hour (AID 1224871); further: nearly all actives have a fitted effect of over 45% in size
Summary of the method: as §3

[19] = A CellTox Green Cytotoxicity Assay to monitor cytotoxicity in HEK293 cells - 24 hour (AID 1224875); further: nearly all actives have a fitted effect of over 45% in size
Summary of the method: as §3

[20] = A CellTox Green Cytotoxicity Assay to monitor cytotoxicity in HEK293 cells - 32 hour (AID 1224881); further: nearly all actives have a fitted effect of over 40% in size
Summary of the method: as §3
On the % scale 0 is the no-effect control and ±100 the full control effect.

CCCCC(CC)COS(=O)(=O)O (stereo not given)
inactive: Potency [1] | outcome [2] | Potency [3] | Potency [4] | activity change, positive = activation [5] 3.39% | Potency [6] | Potency [7] | Potency [8] | Potency [9] | Potency [10] | Potency [11] | max response [12] -1.73% | Potency [13] | Potency [14] | Potency [15] | Potency [16] | Potency [17]

C1CCCCC1
inactive: Potency [1] | outcome [2] | Potency [3] | Potency [4] | activity change, positive = activation [5] 7.76% | Potency [6] | Potency [7] | Potency [8] | Potency [9] | Potency [18] | Potency [10] | Potency [11] | max response [12] 1.11% | Potency [19] | Potency [13] | Potency [16] | Potency [17] | Potency [20]

CCCCOC(=O)CCCCC(=O)OCCCC
inactive: Potency [1] | outcome [2] | Potency [3] | Potency [4] | activity change, positive = activation [5] -0.363% | Potency [6] | Potency [7] | Potency [8] | Potency [9] | Potency [18] | Potency [10] | Potency [11] | max response [12] 0.321% | Potency [19] | Potency [13] | Potency [14] | Potency [15] | Potency [16] | Potency [17] | Potency [20]

CC(C)CC(O)CC(C)C
inactive: Potency [1] | outcome [2] | Potency [3] | Potency [4] | activity change, positive = activation [5] 2.06% | Potency [6] | Potency [7] | Potency [8] | Potency [9] | Potency [18] | Potency [10] | Potency [11] | max response [12] 2.3% | Potency [13] | Potency [14] | Potency [15] | Potency [17] | Potency [20]

COc1ccc(C(=O)NCc2ccc(OCCN(C)C)cc2)cc1OC
inactive: Potency [1] | outcome [2] | Potency [3] | Potency [4] | activity change, positive = activation [5] -0.159% [at 42.5 µM] | Potency [6] | Potency [7] | Potency [8] | Potency [9] | Potency [18] | Potency [10] | Potency [11] | max response [12] 2.93% | Potency [19] | Potency [13] | Potency [14] | Potency [15] | Potency [16] | Potency [17] | Potency [20]

ClC1=C(Cl)C1(Cl)Cl
inactive: Potency [1] | outcome [2] | Potency [3] | Potency [4] | activity change, positive = activation [5] 7.16% | Potency [6] | Potency [7] | Potency [8] | Potency [9] | Potency [10] | Potency [11] | max response [12] -7.96% | Potency [13] | Potency [14] | Potency [15] | Potency [16] | Potency [17] | Potency [20]

O=C1CC[C@@H](C(=O)O)N1
inactive: Potency [1] | outcome [2] | Potency [3] | Potency [4] | activity change, positive = activation [5] 3.84% [at 42.5 µM] | Potency [6] | Potency [7] | Potency [8] | Potency [9] | Potency [18] | Potency [10] | Potency [11] | max response [12] 0.932% | Potency [13] | Potency [14] | Potency [15] | Potency [16] | Potency [17] | Potency [20]

CC(CO)(CO)C(=O)O
inactive: Potency [1] | outcome [2] | Potency [3] | Potency [4] | activity change, positive = activation [5] -0.0649% | Potency [6] | Potency [7] | Potency [8] | Potency [9] | Potency [18] | Potency [11] | max response [12] 0.0251% | Potency [13] | Potency [14] | Potency [15] | Potency [17] | Potency [20]

N[C@@H](Cc1cc(I)c(O)c(I)c1)C(=O)O
inactive: Potency [1] | outcome [2] | Potency [3] | Potency [4] | activity change, positive = activation [5] 2.55% [at 42.5 µM] | Potency [6] | Potency [7] | Potency [8] | Potency [9] | Potency [18] | Potency [10] | Potency [11] | max response [12] 3.01% | Potency [19] | Potency [13] | Potency [15] | Potency [16] | Potency [17] | Potency [20]

CCC(CO)(CO)[N+](=O)[O-]
inactive: Potency [1] | outcome [2] | Potency [3] | Potency [4] | activity change, positive = activation [5] 1.64% | Potency [6] | Potency [7] | Potency [8] | Potency [9] | Potency [10] | Potency [11] | max response [12] 1.66% | Potency [19] | Potency [14] | Potency [17] | Potency [20]

CC(C)c1ccc(C#N)cc1
inactive: Potency [1] | outcome [2] | Potency [3] | Potency [4] | activity change, positive = activation [5] -9.84% | Potency [6] | Potency [8] | Potency [9] | Potency [18] | Potency [11] | Potency [14] | Potency [16] | Potency [17] | Potency [20]
active: Potency [7] 15.5 µM | Potency [12] 15.5 µM

CCCCCCCCCCCC(=O)OCC(O)CO (stereo not given)
inactive: Potency [1] | outcome [2] | Potency [3] | Potency [4] | activity change, positive = activation [5] 2.33% | Potency [6] | Potency [7] | Potency [8] | Potency [9] | Potency [18] | Potency [10] | Potency [11] | max response [12] 6.6% | Potency [19] | Potency [13] | Potency [15] | Potency [16] | Potency [17] | Potency [20]

O=C(O)c1ccc(O)cc1O
inactive: Potency [1] | outcome [2] | Potency [3] | Potency [4] | activity change, positive = activation [5] -9.45% | Potency [6] | Potency [7] | Potency [9] | Potency [18] | Potency [10] | Potency [11] | max response [12] -2.47% | Potency [19] | Potency [13] | Potency [14] | Potency [15] | Potency [16] | Potency [17] | Potency [20]

CC(C)(C)CCCCCCOC(=O)c1ccccc1C(=O)OCCCCCCC(C)(C)C
inactive: Potency [1] | outcome [2] | Potency [3] | Potency [4] | activity change, positive = activation [5] -3.55% | Potency [6] | Potency [7] | Potency [8] | Potency [9] | Potency [18] | Potency [10] | Potency [11] | max response [12] 7.13% | Potency [19] | Potency [13] | Potency [14] | Potency [15] | Potency [17] | Potency [20]
